The supplement of paper PMC11417369
The full ranking holds about 25,000 sequences; the median of “ln(normalized median fluorescence intensity)” is about 6.7, and the highest 2% start at about 10. The entries come from a sample that favours the highest values as a whole.

system: PfHDP1 homeodomain (GST-tagged); assay: gcPBM binding intensity (ln(normalized median fluorescence intensity)); higher = stronger DNA binding
Procedure, shortened: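 An Agilent 4 × 180k array of primer-extended double-stranded 36-bp intergenic genomic probes, with negative controls, was incubated for 1 h with GST-tagged P. falciparum DNA-binding domains expressed in E. coli. Alexa488 anti-GST antibody detected bound protein, scanned at 488 nm. Binding intensity is the highest Masliner-normalised natural-log median intensity across replicate spots of either probe orientation.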

| Sequence | gcPBM binding intensity (ln) |
| --- | --- |
| TTTATTGCTCTATATGCACACCTTAATTCTTCATTT [CACACA_site8682] | 11.1 |
| AATTAATGGCTAAAGGTGCACAATATATATATTACA | 9.84 |
| TCAAGTATTAAAATGGGTACATAAATATGTGTATAT [XGTACX_site5884] | 6.63 |
| TTCTCTATAAATGCTGCACACACATTTAATTATTTA [CACACA_site8828] | 8.06 |
| TTGTACATCTTTTGCACACGTAATGTTATTATAATA [CACACA_site1258] | 10.7 |
| AACGGGGGTAGTTTTATGCACACGTTTATTAATGCT [CACACA_site3173] | 9.56 |
| AAAAATAAAAGGTGTGCACACAAAAATATATATATA [CACACA_site8507] | 10.7 |
| TTTTTAAAAATATACACACACAGATATTATATATAT [CACACA_site786] | 6.94 |
| TATATTTATGTATATGTGCACATAAATTTAAGAATG [GTGCAC_site9512] | 10.9 |
| TTATATTTTAAGAAATGTACATGATATAATTATCAA [XGTACX_site8693] | 6.39 |
| AATATAAAAATGCACACACACAAAAAAAAAAAAAAA [CACACA_site6546] | 9.21 |
| TATAATATAATATATGCACACAAATATGTATATATG [CACACA_site8664] | 9.95 |
| ACATATTAAATATGAGTGCAATATATATATATATAA | 9.25 |
| AGTACATTATAGAATACACACCTATATATATATATA [CACACA_site4447] | 9.29 |
| TGTAGTCTGGAGAAAAGTACATAGTATCTGATAACC [XGTACX_site2018] | 6.4 |
| TTTGTCTGCATACGCACACACGTGTACCATCTTATG [CACACA_site4784] | 7.89 |
| TATATGAAATATTATGCACACAATATATAATATGAT [CACACA_site936] | 10.2 |
| TAAAGGTGAACAATACGTACATAAGAACTTATGAGG [XGTACX_site4216] | 6.43 |
| TTATAATATATATACAGTACATATATAAAATAATAT [XGTACX_site5917] | 6.5 |

| Sequence | gcPBM binding intensity (ln) |
| --- | --- |
| CATGCTACATCTTATTGTACTTATCTAATGTTAGTA [XGTACX_site1863] | 6.75 |
| ATACATATGGTGGATCGTACATATATATAATATGTA [XGTACX_site8631] | 6.5 |
| GTTTACATCATTCTGGTGCAAAAAAAAAAAAAAATA | 10.5 |
| ATTTGCTCACAAGAAGCACACAAAAAAAGAAAAAAA [CACACA_site9338] | 7.34 |
| TATAAACCCACCTACACACACAACGTAAATGCATTG [CACACA_site2238] | 6.96 |
| TTTGTAGTTTGCACATGTACACATTTCAAAATAAAG [XGTACX_site7568] | 10.7 |
| ATATACATATATATGGGTACATATATTAATATATAT [XGTACX_site8358] | 6.74 |
| TATTTTTAACAGTGCACACATAACTTAATTATATGT [CACACA_site2194] | 9.55 |
| TATATATATATATATACATGCATATATATAATATAT [TGCATGCA_site763] | 9.32 |
| TTTTGAAAAAATTTTTATAAAAGAATAAAATTATTA [XGTACX_negctrl_site570] | 6.06 |
| AAATAAAATAATAAAACATGCAAAAATAATGATTTA [TGCATGCA_site415] | 6.72 |
| AACAACAACTAATATGCACACATTTAAAAACAAAAT [CACACA_site2440] | 9.7 |
| AAAAAAAAATTAAACATACACACGTTACTATTTTTA [CACACA_site1687] | 6.29 |
| AAAAAATAATAAATCACACATATTATATATATATAT [CACACA_site5838] | 8.94 |
| AAAATTAAAAATAACACACACATATTTATATTTATA [CACACA_site7329] | 6.24 |
| AATAAAAAAATATATTGTACTAATAATTATATGTTT [XGTACX_site2246] | 6.47 |
| AAAAATATATATATATATATATATATATTATTTTTT [TGCATGCA_negctrl_site378] | 7 |
| GAGATTTATTTATGTGCACACTAGAACAATTGGATC [CACACA_site2090] | 10.5 |
| TGCATAAATTTATGCACACATAAAAAAAAAAAAAAA [CACACA_site2923] | 10.4 |

| Sequence | gcPBM binding intensity (ln) |
| --- | --- |
| TTTTCTATGCTAAACACACTCATTGTTACAAGTTTT [CACACA_site5531] | 6.78 |
| AAACGTGCGTATATGTGTACGCATATATATATATAT [XGTACX_site5252] | 9.26 |
| AAAAAAAAAAAAAACACACACACACCCATAAATATA [CACACA_site151] | 6.87 |
| ATATTTCATTAATGAACACACAAAGAGGTATATAAA [CACACA_site1519] | 6.86 |
| TAAATATAAACACAAACACACACATATATATATATA [CACACA_site7978] | 9.27 |
| TATAAACCTTTTTGCACGCACACAAAAAAAAAATAA [CACACA_site168] | 9.61 |
| ATTGGGTACAAATACACACACATATAAATATTAATA [CACACA_site7173] | 6.68 |
| CATATACAGAAACACACACACACATAAATAAATATA [CACACA_site1343] | 6.84 |
| ATGTCAAATTTTTGTGCACACATATATAGTTATTAT [CACACA_site2242] | 11.4 |
| TTTTATTTAACTCATAATTTTTTAAAAAACAATTAT [XGTACX_negctrl_site19] | 6.37 |
| TACACCCATAGACACACACACACGCATAAAAAAAAA [CACACA_site8428] | 6.85 |
| TTTATTTTTAACAGTGCACACATAACTTAATTATAT [CACACA_site8681] | 9.52 |
| AACTCATAGGAGTGTGCACACAAAAAATTAAAAAAA [CACACA_site8996] | 11 |
| TTTTCTCTAAAAAGGTGTACAACTAATAATGCACTG [XGTACX_site6074] | 10.6 |
| AGTGATTATTAATAATGTACATATCTATAAATATAT [XGTACX_site4734] | 6.43 |
| AAAAAAAAAATATACACACACATATATATATATATA [CACACA_site3404] | 9.35 |
| AACATTTTAAAACAGACACACACCAAAAAAAAAAAA [CACACA_site257] | 6.26 |
| TATATATATATATGTACACACATCAATCATATTAAC [CACACA_site1946] | 9.26 |
| CTTTTTTTTTGATGTTGTACATATATATTATATAAT [XGTACX_site1321] | 6.9 |
